Values joined by “and” are separate entries in the source; they are usually repeats but may differ in a detail not shown here. Equal entries are not always repeated. About 2,000 (36%) of roughly 5,500 compounds were called active. Roughly 18% stayed inconclusive and do not appear here. Rule as the data show it: active = normalized growth mostly below about 0.91 (no sharp cut-off); inconclusive = no clear call, values can overlap the other calls; inactive = mostly above about 0.92. Some of the results follow.
Assay: chemical genetic growth profiling, strain panel (AID 1159580);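 also: tested at 20 µM; growth read once vehicle control cultures reached saturation at 30 °C; 1 = growth at the plate median or of vehicle wells; lower values mean less growth of the strain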
Conditions: S. cerevisiae deletion strains, growth OD

Measured: normalized growth

NC[C@H]1O[C@H](O[C@H]2[C@H](O)[C@@H](O[C@H]3O[C@H](CO)[C@@H](O)[C@H](N)[C@H]3O)[C@H](N)C[C@@H]2N)[C@H](N)C[C@@H]1O
inactive: locus YAL013W, strain DEP1, active compounds read low 1 | locus YAL021C, strain ccr4, active compounds read low 0.979 | locus YAL026C, strain drs2, active compounds read low 1.01 | locus YAL030W, strain snc1, active compounds read low 1.01 | locus YBL061C, strain skt5, active compounds read low 1.01 | locus YBR009C, strain hhf1, active compounds read low 1.05 | locus YBR021W, strain FUR4, active compounds read low 1.02 | locus YBR023C, strain chs3, active compounds read low 1.01 | locus YBR171W, strain sec66, active compounds read low 1.01 | locus YBR229C, strain ROT2, active compounds read low 1.01 | locus YBR231C, strain swc5, active compounds read low 0.987 | locus YBR279W, strain paf1, active compounds read low 1.02 | locus YCL011C, strain gbp2, active compounds read low 1.02 | locus YCL016C, strain dcc1, active compounds read low 1.02 | locus YCL029C, strain bik1, active compounds read low 1.02 | locus YCL061C, strain MRC1, active compounds read low 0.994 | locus YCL069W, strain vba3, active compounds read low 1.01 | locus YCR088W, strain abp1, active compounds read low 1.01 | locus YDL005C, strain med2, active compounds read low 1 | locus YDL035C, strain GPR1, active compounds read low 1 | locus YDL040C, strain nat1, active compounds read low 1.02 | locus YDL074C, strain BRE1, active compounds read low 0.971 | locus YDL101C, strain DUN1, active compounds read low 0.997 | locus YDL134C, strain PPH21, active compounds read low 1.01 | locus YDL185W, strain tfp1, active compounds read low 1 | locus YDL192W, strain arf1, active compounds read low 1.01 | locus YDR001C, strain nth1, active compounds read low 1.01 | locus YDR069C, strain doa4, active compounds read low 0.985 | locus YDR101C, strain arx1, active compounds read low 1.02 | locus YDR137W, strain rgp1, active compounds read low 0.99 | locus YDR159W, strain sac3, active compounds read low 0.987 | locus YDR162C, strain NBP2, active compounds read low 1.01 | locus YDR195W, strain ref2 1.01 | locus YDR297W, strain sur2, active compounds read low 1.01 | locus YDR318W, strain mcm21, active compounds read low 1.02 | locus YDR334W, strain swr1, active compounds read low 1.02 | locus YDR335W, strain msn5, active compounds read low 1.01 | locus YDR388W, active compounds read low 1.02 | locus YDR392W, strain spt3, active compounds read low 0.907 | locus YDR502C, strain sam2, active compounds read low 1 | locus YEL003W, strain gim4, active compounds read low 1.03 | locus YEL037C, strain rad23, active compounds read low 1.02 | locus YEL061C, strain CIN8 (second series), active compounds read low 1.02 | locus YEL061C, strain CIN8, active compounds read low 0.988 | locus YER015W, strain faa2, active compounds read low 1.02 | locus YER016W, strain bim1, active compounds read low 1.01 | locus YER110C, active compounds read low 1.01 | locus YER111C, strain swi4, active compounds read low 1.01 | locus YER155C, strain BEM2 (second series), active compounds read low 0.911 | locus YER155C, strain BEM2, active compounds read low 1.02 | locus YER167W, strain BCK2, active compounds read low 1.01 | locus YFR010W, strain ubp6, active compounds read low 1.02 | locus YGL078C, strain dbp3, active compounds read low 1 | locus YGL086W, strain mad1, active compounds read low 0.991 | locus YGL167C, strain pmr1, active compounds read low 1.01 | locus YGL173C, strain kem1, active compounds read low 1.01 | locus YGL227W, strain vid30, active compounds read low 1.01 | locus YGL240W, strain doc1, active compounds read low 0.978 | locus YGL248W, strain PDE1, active compounds read low 0.999 | locus YGL253W, strain hxk2, active compounds read low 1.01 | locus YGR135W, strain pre9, active compounds read low 1.01 | locus YGR252W, strain gcn5, active compounds read low 0.944 | locus YHR013C, strain ard1, active compounds read low 0.952 | locus YHR027C, strain rpn1, active compounds read low 1.02 | locus YHR030C, strain SLT2, active compounds read low 1.01 and 0.98 | locus YHR079C, strain IRE1 (second series), active compounds read low 1.02 | locus YHR079C, strain IRE1, active compounds read low 0.985 | locus YHR094C, strain hxt1, active compounds read low 1.02 | locus YHR129C, strain ARP1, active compounds read low 1.01 | locus YHR142W, strain chs7, active compounds read low 1.03 | locus YHR200W, strain rpn10, active compounds read low 1.01 | locus YIL066C, strain RNR3, active compounds read low 1 | locus YIL073C, strain SPO22, active compounds read low 1.05 | locus YIL125W, strain kgd1, active compounds read low 1 | locus YIR030C, strain dcg1, active compounds read low 1.02 | locus YJL092W, strain hpr5, active compounds read low 1.02 | locus YJL095W, strain BCK1 (second series), active compounds read low 1.04 | locus YJL095W, strain BCK1, active compounds read low 0.985 and 0.999 | locus YJL115W, strain asf1, active compounds read low 1.01 | locus YJL129C, strain trk1, active compounds read low 1 | locus YJL134W, strain LCB3, active compounds read low 1.01 | locus YJL154C, strain vps35, active compounds read low 1.02 | locus YJL164C, strain tpk1, active compounds read low 1.03 | locus YJL166W, strain qcr8, active compounds read low 0.979 | locus YJL168C, strain set2, active compounds read low 1.01 | locus YJL187C, strain SWE1 (second series), active compounds read low 1 | locus YJL187C, strain SWE1, active compounds read low 1.03 | locus YJR043C, strain POL32, active compounds read low 0.98 | locus YJR066W, strain TOR1, active compounds read low 0.951
